Laboratory results from PubChem BioAssay (NCI).
The panel holds about 79,000 compounds, 15% with a hit somewhere; the sample as a whole holds those more often. Calls of active or inactive are those of the source. Rule as the data show it: active = growth inhibition above about 70%; inactive = the rest.

Experiments:
[1] = NCI Yeast Anticancer Drug Screen. Data for the rad52 strain (AID 147);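 also: 0% = growth of vehicle-treated control cultures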; conditions: S. cerevisiae rad52 mutant growth inhibition, stronger effect = higher value
How it was run: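 Growth of repair-deficient yeast cells was compared between compound-treated and vehicle-treated cultures to give percent inhibition.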

[2] = NCI Yeast Anticancer Drug Screen. Data for the wt1 strain (AID 149);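 also: 0% = growth of vehicle-treated wt1 cultures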; conditions: S. cerevisiae wt1 strain (SPY 50644) growth inhibition, stronger effect = higher value
How it was run: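 Compounds are added to wt1 yeast cultures. Growth is then measured. Inhibition is expressed relative to vehicle-treated controls.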

[3] = NCI Yeast Anticancer Drug Screen. Data for the rad50EPP+ strain (AID 151);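 also: 0% = growth of vehicle-treated control cultures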; conditions: S. cerevisiae rad50 mutant strain, stronger effect = higher value
How it was run: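 Measured: growth inhibition of rad50EPP+ yeast. Reference: vehicle-treated controls. Screen uses strains with defined genetic alterations in DNA damage repair or cell cycle control.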

[4] = NCI Yeast Anticancer Drug Screen. Data for the mgt1 strain (AID 153); conditions: S. cerevisiae mgt1 mutant growth inhibition, stronger effect = higher value
How it was run: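 Compounds were applied to mgt1 mutant yeast, and growth was then compared against vehicle-treated control cultures to give percent inhibition.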

[5] = NCI Yeast Anticancer Drug Screen. Data for the rad50 strain (AID 155);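 also: 0% = growth of vehicle-only cultures of the same strain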; conditions: S. cerevisiae rad50 strain growth inhibition, stronger effect = higher value
How it was run: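 Inhibition values express reduced yeast growth in compound-treated cultures relative to vehicle-treated controls.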

[6] = NCI Yeast Anticancer Drug Screen. Data for the mec2-1 strain (AID 157); conditions: S. cerevisiae mec2-1 strain, stronger effect = higher value
How it was run: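 Compounds were applied to mec2-1 yeast cells. Their growth was then compared with that of vehicle-treated cultures to give growth inhibition.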

[7] = NCI Yeast Anticancer Drug Screen. Data for the rad14 strain (AID 159);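 also: 0% = growth of vehicle-treated control cultures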; conditions: S. cerevisiae rad14 strain growth inhibition, stronger effect = higher value
How it was run: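 A mutant yeast strain defective in DNA damage repair is treated with compound; inhibition of its growth is scored against untreated, vehicle-exposed cultures.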

[8] = NCI Yeast Anticancer Drug Screen. Data for the sgs1 mgt1 strain (AID 161);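 also: 0% = growth of cultures given vehicle only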; conditions: S. cerevisiae sgs1 mgt1 strain, stronger effect = higher value
How it was run: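 This yeast growth screen uses a strain with defined DNA-repair lesions; compound-treated growth is compared with vehicle-treated growth.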

[9] = NCI Yeast Anticancer Drug Screen. Data for the CLN2oe strain (AID 163);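 also: 0% = growth of vehicle-only control cultures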; conditions: S. cerevisiae CLN2oe strain, stronger effect = higher value
How it was run: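 Cells of an engineered yeast line with disturbed cell-cycle regulation are treated with compound. Inhibition of growth is then calculated relative to the vehicle-treated reference.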

[10] = NCI Yeast Anticancer Drug Screen. Data for the bub3 strain (AID 167); conditions: S. cerevisiae bub3 mutant strain, stronger effect = higher value
How it was run: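 Steps: expose the mutant yeast strain to compound; grow alongside vehicle-treated cultures; measure growth; express inhibition against the vehicle cultures.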

[11] = NCI Yeast Anticancer Drug Screen. Data for the mlh1 strain (AID 171);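 also: 0% = growth of vehicle-treated control cultures of the same strain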; conditions: S. cerevisiae mlh1 strain growth inhibition, stronger effect = higher value
How it was run: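 Test agents were incubated with yeast bearing a defined DNA damage repair or cell cycle control alteration; values are growth inhibition normalised to vehicle-treated cultures.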

[12] = NCI Yeast Anticancer Drug Screen. Data for the sgs1 strain (AID 173);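 also: 0% = growth of vehicle-only control cultures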; conditions: S. cerevisiae sgs1 mutant, stronger effect = higher value
How it was run: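 Strain with an altered DNA repair or cell cycle pathway exposed to compound. Growth then measured. Value = inhibition versus vehicle control.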

[13] = NCI Yeast Anticancer Drug Screen. Data for the mlh1 rad18 strain (AID 175); conditions: S. cerevisiae mlh1 rad18 strain growth inhibition, stronger effect = higher value
How it was run: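 A repair-deficient yeast strain is exposed to test compound, and growth is scored relative to vehicle-treated controls.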

[14] = NCI Yeast Anticancer Drug Screen. Data for the rad18 strain (AID 177); conditions: S. cerevisiae rad18 mutant growth inhibition, stronger effect = higher value
How it was run: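 DNA-repair-defective yeast; compound treatment; growth inhibition scored against vehicle.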

[15] = NCI Yeast Anticancer Drug Screen. Data for the cln2 rad14 strain (AID 165);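 also: 0% = growth equal to vehicle treated cultures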; conditions: S. cerevisiae cln2 rad14 strain, stronger effect = higher value
How it was run: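 Strain: cln2 rad14 yeast, altered in cell cycle control and DNA damage repair. Read-out: growth inhibition vs vehicle.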

[16] = NCI Yeast Anticancer Drug Screen. Data for the wt2 strain (AID 169);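 also: 0% = growth of vehicle-treated yeast cultures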; conditions: S. cerevisiae wt2 strain growth inhibition, stronger effect = higher value
How it was run: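 Growth of compound-treated yeast is measured and expressed as inhibition relative to vehicle-only controls.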

[17] = at 5.0 µM (retest, dose inferred, filed as 0.5)
[18] = at 50.0 µM (retest, dose inferred, filed as 5.0)

Measured: growth inhibition

BrCC[P+](c1ccccc1)(c1ccccc1)c1ccccc1
active: [1]; at 33.0 µM 94% | [1]; at 100.0 µM 96% | [2]; at 33.0 µM 96% | [2]; at 100.0 µM 98% | [3]; at 33.0 µM 88% | [3]; at 100.0 µM 95% | [4]; at 33.0 µM 94% | [4]; at 100.0 µM 98% | [5]; at 33.0 µM 94% | [5]; [18] 97% | [5]; at 50.0 µM 84.7% | [5]; at 100.0 µM 95% | [6]; at 33.0 µM 95% | [6]; [18] 98% | [6]; at 50.0 µM 90.2% | [6]; at 100.0 µM 97% | [7]; at 33.0 µM 94% | [7]; at 100.0 µM 97% | [8]; [18] 99% | [8]; at 50.0 µM 87% | [9]; at 33.0 µM 90% | [9]; at 100.0 µM 95% | [10]; at 33.0 µM 93% | [10]; [18] 98% | [10]; at 50.0 µM 87.8% | [10]; at 100.0 µM 97% | [11]; at 33.0 µM 93% | [11]; at 100.0 µM 97% | [12]; at 33.0 µM 89% | [12]; at 100.0 µM 94% | [13]; [18] 96% | [13]; at 50.0 µM 83.6% | [14]; at 33.0 µM 95% | [14]; at 100.0 µM 95%
inactive: [1]; at 1.2 µM -39% | [1]; at 3.7 µM -45% | [1]; at 11.0 µM 58% | [2]; at 1.2 µM -60% | [2]; at 3.7 µM -56% | [2]; at 11.0 µM -4% | [3]; at 1.2 µM -44% | [3]; at 3.7 µM -47% | [3]; at 11.0 µM 19% | [4]; at 1.2 µM -61% | [4]; at 3.7 µM -53% | [4]; at 11.0 µM -7% | [5]; at 1.2 µM -36% | [5]; at 3.7 µM -30% | [5]; [17] 19% | [5]; at 11.0 µM 54% | [6]; at 1.2 µM -74% | [6]; at 3.7 µM -63% | [6]; [17] 16% | [6]; at 11.0 µM 14% | [7]; at 1.2 µM -32% | [7]; at 3.7 µM -52% | [7]; at 11.0 µM -16% | [8]; [17] 49% | [9]; at 1.2 µM -21% | [9]; at 3.7 µM -22% | [9]; at 11.0 µM 2% | [10]; at 1.2 µM -70% | [10]; at 3.7 µM -32% | [10]; [17] 47% | [10]; at 11.0 µM 32% | [11]; at 1.2 µM -38% | [11]; at 3.7 µM -70% | [11]; at 11.0 µM 28% | [12]; at 1.2 µM -35% | [12]; at 3.7 µM -56% | [12]; at 11.0 µM -40% | [13]; [17] 5% | [14]; at 1.2 µM -59% | [14]; at 3.7 µM -42% | [14]; at 11.0 µM 54%

CC(C)OC(=O)Oc1ccccc1OC(=O)OC(C)C
inactive: [1]; at 1.2 µM -3% | [1]; at 3.7 µM -3% | [1]; at 11.0 µM 1% | [1]; at 33.0 µM 2% | [1]; at 100.0 µM -3% | [2]; at 1.2 µM -2% | [2]; at 3.7 µM -3% | [2]; at 11.0 µM -1% | [2]; at 33.0 µM -3% | [2]; at 100.0 µM -2% | [3]; at 1.2 µM -1% | [3]; at 3.7 µM 2% | [3]; at 11.0 µM 2% | [3]; at 33.0 µM -1% | [3]; at 100.0 µM 2% | [4]; at 1.2 µM 2% | [4]; at 3.7 µM 3% | [4]; at 11.0 µM 3% | [4]; at 33.0 µM 2% | [4]; at 100.0 µM 4% | [5]; at 1.2 µM -5% | [5]; at 3.7 µM -3% | [5]; [17] 1% | [5]; at 11.0 µM -2% | [5]; at 33.0 µM -1% | [5]; [18] 3% | [5]; at 50.0 µM 39.3% | [5]; at 100.0 µM -1% | [6]; at 1.2 µM 0% | [6]; at 3.7 µM -1% | [6]; [17] -15% | [6]; at 11.0 µM 0% | [6]; at 33.0 µM 0% | [6]; [18] -5% | [6]; at 50.0 µM 20.9% | [6]; at 100.0 µM -1% | [7]; at 1.2 µM -6% | [7]; at 3.7 µM -4% | [7]; at 11.0 µM -3% | [7]; at 33.0 µM 0% | [7]; at 100.0 µM 0% | [8]; [17] -2% | [8]; [18] -6% | [8]; at 50.0 µM 1.8% | [9]; at 1.2 µM 2% | [9]; at 3.7 µM 4% | [9]; at 11.0 µM 3% | [9]; at 33.0 µM 1% | [9]; at 100.0 µM 4% | [15]; [17] 26% | [15]; [18] 55% | [15]; at 50.0 µM 23.2% | [16]; at 1.2 µM -3% | [16]; at 3.7 µM -2% | [16]; at 11.0 µM -2% | [16]; at 33.0 µM -3% | [16]; at 100.0 µM -2% | [11]; at 1.2 µM 0% | [11]; at 3.7 µM 1% | [11]; at 11.0 µM 2% | [11]; at 33.0 µM 3% | [11]; at 100.0 µM 3% | [12]; at 1.2 µM -1% | [12]; at 3.7 µM 0% | [12]; at 11.0 µM 1% | [12]; at 33.0 µM 1% | [12]; at 100.0 µM 2% | [13]; [17] -20% | [13]; [18] -7% | [13]; at 50.0 µM -9.1% | [14]; at 1.2 µM -3% | [14]; at 3.7 µM 1% | [14]; at 11.0 µM 0% | [14]; at 33.0 µM -3% | [14]; at 100.0 µM 0%
